Only some compounds are listed: those with a hit (about 6% of all), similar ones and a draw of the others.
D1 antag: human D1 dopamine receptor antagonism | activity change, negative = inhibition, % at 10 µM | P21728 | HEK293 TREx D1 cells, calcium flux, dopamine EC80; stronger effect = lower value | 360,000 tested, 3.2% active; in the data active = activity change below about -30%; also: % is scaled to controls: 0 for no effect and ±100 for the full control effect
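Calcium flux readout: force-coupled, inducible Hek293 Trex D1 line, cells induced overnight at 30 C with tetracycline, dye-loaded 30–90 min at RT. Antagonism scored against EC80 dopamine challenge given 180 s after compound.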
D1 potentiator: potentiators of human D1 dopamine receptor; potentiation, % at 10 µM; AID 504651; P21728; HEK293 TREx D1 cells, calcium flux, dopamine EC20 potentiation; 360,000 tested, 0.036% active; in the data active = potentiation above about 30%; also: 0% is about no effect
D3 antag: D3 dopamine receptor (human) antagonism. max response, negative = inhibition, %. P35462. D3R cells, DiscoveRx beta-arrestin luminescence, antagonist mode; stronger effect = lower value. 360,000 tested, 2.5% active. AID 652054; in the data active = max response below about -50%; inconclusive = no clear call, values can overlap the other calls; also: % is scaled to controls: 0 for no effect and ±100 for the full control effect
Target sequence (P35462 whole entry, looked up): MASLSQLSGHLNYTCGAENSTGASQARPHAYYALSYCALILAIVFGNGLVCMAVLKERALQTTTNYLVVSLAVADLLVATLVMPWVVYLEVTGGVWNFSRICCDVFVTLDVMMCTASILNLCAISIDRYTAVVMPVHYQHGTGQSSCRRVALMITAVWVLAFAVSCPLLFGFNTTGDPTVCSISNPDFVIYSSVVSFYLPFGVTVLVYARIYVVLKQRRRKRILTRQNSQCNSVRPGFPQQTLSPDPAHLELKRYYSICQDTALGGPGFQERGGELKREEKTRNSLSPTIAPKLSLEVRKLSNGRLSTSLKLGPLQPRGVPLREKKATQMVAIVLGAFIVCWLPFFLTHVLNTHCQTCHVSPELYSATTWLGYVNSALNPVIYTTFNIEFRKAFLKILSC
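Cells expressing the human receptor were seeded at 1500 cells/well, incubated overnight at 37 degrees C in 5% CO2, then exposed to library compounds with dopamine controls for 90 minutes at 37 degrees C before luminescent detection.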
DRD3 agonist: agonists of human D3 dopamine receptor. max activation, %. AID 652048. P35462. D3R DiscoveRx beta-arrestin cells, luminescence, 90 min. 410,000 tested, 0.58% active; in the data active = max activation above about 30%; also: 0% is about no effect
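Agonist-mode cell screen: cells plated at 1500/well and incubated overnight at 37 °C, then exposed to library compounds for 90 min at 37 °C. Detection reagent was added for 30–60 min at room temperature, and luminescence was read.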
D1 agonist: human D1 receptor agonism; P21728; HEK293 T-REx D1 cells, calcium flux, agonist mode; activation, % at 2 µM; 360,000 tested, 1% active; AID 504660; in the data active = activation above about 30%; also: 0% is about no effect
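Agonism was scored from calcium flux recorded over 180 s (1 read/s) after pintool compound addition, following a 10-cycle baseline. Cells were inducible force-coupled HEK293 TREx D1, plated overnight at 30 C and loaded with no-wash calcium dye.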
* hit, by the source's call; ? = inconclusive; · = no result given.

SMILES | D1 antag | D1 potentiator | D3 antag | DRD3 agonist | D1 agonist
CCCCSc1nnc2c(n1)OC(c1ccc(Br)s1)N(C(C)=O)c1ccccc1-2 (stereo not drawn) | 12 | 8 | · | 4 | 1
COc1ccc([C@H]2CC(=O)C=C(c3cccc(OC(F)(F)F)c3)C2)cc1 | -30* | 9 | -25 | 2 | 7
CCNc1oc(/C=C/c2ccc(OCC)cc2)nc1C#N | -22 | -4 | 7 | 3 | 0
Cc1cc(C)c2c(=O)cc(C(=O)Nc3ccc(S(=O)(=O)N(C)Cc4ccccc4)cc3)oc2c1 | 2 | 4 | · | 17 | 1
CCOC(=O)c1ccc(NC(=O)CCC(=O)N2Cc3ccccc3Oc3ncccc32)cc1 | 9 | 3 | · | -12 | 37*
O=C(NCc1ccccc1)c1ccc(-c2ccccc2C(F)(F)F)o1 | -8 | -6 | -56* | -90 | 13
O=C(COc1ccccc1)Nc1ccc(Cl)c(-c2nc3ncccc3o2)c1 | -44* | -12 | 21 | 1 | 0
COc1ccc(CNC(=O)COC(=O)Cc2ccc(Cl)cc2Cl)cc1 | -47* | -4 | -80* | 13 | 17
COc1ccc(-c2cc(C(F)(F)F)n3ncc(-c4ccccc4)c3n2)cc1 | -25 | 0 | · | -13 | 3
COc1ccc(CN=Cc2[nH]c3ccc(Br)c(Cl)c3c2O)cc1 | 1 | -6 | -74* | 4 | 2
O=C(Nc1ccccc1O)c1ccc(NC(=O)C2CC2)cc1 | -33* | -5 | -18 | -5 | 0
COC(=O)/C=C1\N/C(=N\c2nc(C)cc(C)n2)N(c2ccccc2)C1=O | -52* | -3 | 16 | -9 | 0
COc1ccc(-c2nnc(-c3cccnc3)o2)cc1OC | 7 | -7 | -13 | 6 | 3
Nc1c(C(=O)C2CC2)sc2nc(-c3cccs3)cc(C(F)(F)F)c12 | -6 | 0 | 60 | -1 | 173*
O=C(Cn1nc(C(F)(F)F)c2c1CCCC2)Nc1ccc(F)c(Cl)c1 | -19 | 1 | · | -6 | 19
CCc1ccc(C(=O)COC(=O)C(Cc2ccccc2)NC(=O)c2ccc(Cl)cc2)cc1 (stereo not drawn) | -5 | -5 | 3 | 0 | 23
CC(=O)OCc1c(C(F)(F)F)nn(C)c1Oc1cccc(C(F)(F)F)c1 | -35* | -12 | 24 | 0 | 18
Cc1cccc(N2CCN(C(=O)CS(=O)(=O)c3cccc4nsnc34)CC2C)c1 (stereo not drawn) | 9 | -4 | · | 7 | 8
CCOc1ccc(CCNC(=O)CN2C(=O)NC3(CCCC3)C2=O)cc1OCC | -39* | -7 | 4 | 1 | 2
O=C(Nc1ccccc1C(=O)Nc1nnc(C(F)(F)F)s1)c1ccccc1Cl | -30* | -3 | 3 | 12 | 26
CN(C)CCCOc1cccc(Cl)c1 | 18 | -4 | ? | -11 | 5
CCS(=O)(=O)N1CCCc2cc(C(=O)Nc3cc([N+](=O)[O-])ccc3C)ccc21 | 3 | -2 | · | 4 | -1
Cc1ccc2sc(N(CCCN(C)C)C(=O)c3ccc(S(=O)(=O)N(C)Cc4ccccc4)cc3)nc2c1C | 3 | -3 | ? | -10 | 11
O=C(NCN1CCN(c2ccccc2F)CC1)c1ccccc1 | 2 | 3 | ? | -2 | 0
Cc1cc(C)c(S(=O)(=O)/N=C2\C=C(NS(=O)(=O)c3ccccc3)C(=O)c3ccccc32)c(C)c1 | -14 | 5 | -13 | -7 | -2
SMILES | D1 antag | D1 potentiator | D3 antag | DRD3 agonist | D1 agonist
Cc1ccc(C(c2nnnn2C(C)(C)C)N2CCN(C3CCCC3)CC2)cc1 (stereo not drawn) | 4 | 10 | -92* | -16 | 1
CCCCCNC(=O)c1ccc2c(=O)n(CCc3ccccc3)c(=O)[nH]c2c1 | 8 | -1 | · | 4 | 1
O=C(NCC(c1ccc2c(c1)OCO2)N1CCOCC1)c1ccccc1F (stereo not drawn) | 12 | -1 | · | -12 | 1
COc1ccc(OC)c(NC(=O)c2c(NCc3ccc(C)o3)sc3c2CCC(C)C3)c1 (stereo not drawn) | 10 | -5 | · | -2 | 1
Nc1c(C(=O)Nc2nc3ccccc3s2)sc2nc(-c3cccs3)ccc12 | 3 | -3 | -22 | 3 | 112*
CCN(CC)c1ccc(C=Nc2ccc(OC)c(S(=O)(=O)N3CCOCC3)c2)c(O)c1 | -33* | -8 | 0 | -2 | 1
Cc1c(C(=O)Nc2cc(F)cc(F)c2)cnn1-c1ccccc1 | -32* | -8 | -3 | 2 | 6
O=C(CN1C(=O)NC2(CCCC2)C1=O)Nc1cccc(Cl)c1Cl | 2 | · | 0 | -3 | 6
